High-throughput results: PubChem, National Center for Advancing Translational Sciences (NCATS)
The list is not random: actives were taken first. Their share in the collection is about 2%.
JMJD2E inh: inhibitors of human JMJD2E histone demethylase | Potency, µM (doses to about 57.1 µM), for the others: at the highest dose activity change, negative = inhibition, most hits filed as inhibitors | B2RXH2 | JMJD2E catalytic domain, FDH-coupled NADH fluorescence (FDH is formaldehyde dehydrogenase) | 230,000 tested, 1.6% active; active means well fitted inhibition curve with a large enough effect, not every such curve was filed as active; inconclusive means small, poorly fitted or top-dose-only effect, or another doubt; inactive means no such curve, though single readings can be large or run the other way;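 further: potency means the concentration at half of the fitted maximal effect; 0% = wells with enzyme and -100% = buffer wells without enzyme; nearly all actives have a fitted effect of over 50% in size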
KCNH2 3.1 inh: blocks the human KCNH2 3.1 channel isoform; U2OS KCNH2 3.1, thallium flux FluxOr; hits give low values; activity change, % (tested at about 1.8 µM); 340,000 tested, 0.95% active; AID 720553;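 active means maximum activity change below -70%; inconclusive means maximum activity change from -70% to -50%; inactive means maximum activity change above -50%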;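 further: thallium influx rate constant from kinetic fluorescence after stimulation buffer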
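Kinetic fluorescence (2 min after stimulation buffer) measures Tl+ influx through KCNH2 3.1 expressed by viral transduction in U2OS cells; the rate constant is normalized against DMSO controls serving as positive and negative references.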
Six1-Eya2 inh: Six1/Eya2 interaction inhibition. Q15475+O00167. AlphaScreen GST-Six1/His-Eya2 binding, biochemical; hits give low values. activity change, % (concentration not given with the values). 360,000 tested, 0.56% active. AID 651725
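GST-Six1 + His-Eya2 (5X stock: 250/500 nM); Tris pH 8.0, 300 mM NaCl, 0.05% BSA, 0.02% Tween 20; GSH donor/Ni acceptor beads; 1 h 37 °C dark; AlphaScreen readout.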
KCNH2 WT inh: blocks the wildtype human KCNH2 potassium channel; U2OS, BacMam KCNH2, thallium flux FluxOr; hits give low values; 340,000 tested, 0.37% active; Q12809; AID 720551; activity change, % at 1.84 µM;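 active means maximum activity change below -70%; inconclusive means maximum activity change between -70% and -50%; inactive means maximum activity change above -50%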
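U2OS cells transduced with wild-type KCNH2 virus are loaded with FluxOr dye for 45 min, and thallium flux is measured in kinetic reads before and after stimulation buffer. Rate constants are normalized to DMSO controls.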
CtBP-E1A blk: inhibitors of CtBP/E1A interaction; AlphaScreen GST-E1A/His-CtBP binding, 1536-well; hits give low values; activity change, % (test concentration not listed); 340,000 tested, 0.49% active
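Protein mix (5X: 125 nM each GST-E1A, His-CtBP) was incubated with pinned compound 2 h at 37 deg C in dark, in 50 mM Tris pH 8.0 buffer with 300 mM NaCl. Glutathione donor and nickel acceptor beads followed; AlphaScreen signal read after 1 h.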
* marks the source's active call; other numbers are inactive results; i = inactive; ? = inconclusive; · = not tested or not shown; ! = a repeat was not active; [ ] = remark or other dose. Unless noted, no stated cut-off is given here; in the data, active means activity change below about -65%; inconclusive means mostly about -30% to -63%; inactive means weaker than that. Unless noted, on the % scale 0 is the no-effect control and ±100 the full control effect.

SMILES | JMJD2E inh | KCNH2 3.1 inh | Six1-Eya2 inh | KCNH2 WT inh | CtBP-E1A blk
O=C(COC(=O)/C=C/c1ccccc1)NC1CCS(=O)(=O)C1 (stereo unspecified) | · | 0 | 0 | -21 | ·
CC(C)(C)OC(=O)N[C@@H](C(=O)OC(C)(C)C)c1ccccc1 | · | -86* | 7 | -9 | 3
COc1ccc(NC(=O)Nc2cc(C)ccc2OC)cc1 | 9% | -7 | -6 | 0 | 2
O=C(CSc1ccc(-c2cccc([N+](=O)[O-])c2)nn1)NCc1ccccc1 | -4% | 2 | -1 | 8 | -3
COc1ccc(S(=O)(=O)n2oc(=O)cc2-c2ccccc2)cc1OC | ? | 0 | -95* | 11 | ?
Oc1cccc2ccc(/C=C/c3c(F)cccc3Cl)nc12 | 28µM* | -17 | 4 | 6 | 14
COc1ccc(NC(=O)COC(=O)c2cc(OC)c(OC)cc2NC(=O)c2ccco2)cc1OC | ? | 2 | -2 | 6 | -2
O=C(O)Cc1ccc(O)c(O)c1 | 25µM* | 0 | 3 | -1 | 15
CC1CC(C)CN(C(=O)c2ccc3c(c2NCCO)C(=O)c2ccccc2C3=O)C1 (stereo unspecified) | -8% | -2 | -70* | -3 | ?
CCCCn1cnc2c(c(-c3ccccc3)c(-c3ccccc3)n2Cc2ccco2)c1=N | -4% | -6 | 2 | -8 | 1
CCCN(CCC)CCCNC(=S)Nc1ccc2nc(N3CCN(C)CC3)cc(C)c2c1 | ? | -109* | -3 | 15 | ·
C=C1CCN([C@@H](CC(C)C)C(=O)NCc2ccc(Cl)cc2)S(=O)(=O)c2ccccc21 | · | 1 | 13 | 5 | ·
C#Cc1ccc(CN2CCN(CCCc3ccccc3)C(CCO)C2)cc1 (stereo unspecified) | · | -72* | -3 | 0 | -16
O=C(NC1(C(F)(F)F)NC(=O)N(C2CCCC2)C1=O)C1CC1 (stereo unspecified) | 1% | -3 | 8 | -4 | 6
O=C(CSc1nc2c(cnn2-c2ccccc2)c(=O)[nH]1)N1N=C(c2cccs2)CC1c1ccc(F)cc1 (stereo unspecified) | 4µM* | 0 | 7 | -9 | 5
C[C@@](N)(Cc1ccc(O)c(O)c1)C(=O)O | 7.9µM* | · | · | · | ·
COc1ccc(C(=O)Nn2c(SCC(=O)N3CCC(C)CC3)nc3ccccc3c2=O)cc1 | -2% | 2 | ? | -18 | -71*
O=C(CCC(=O)Nc1ccc(Br)cc1)N/N=C/c1cc([N+](=O)[O-])ccc1O | ? | 18 | -3 | i | -15
COc1ccc(N2CC(C(=O)Nc3nnc(SCC(=O)NCC4CCCO4)s3)CC2=O)cc1 (stereo unspecified) | · | -197* | -11 | -128* | 0
O=C(Nc1ccccc1N1CCN(C(=O)c2ccc(Cl)cc2)CC1)c1cccc([N+](=O)[O-])c1 | · | -102* | -16 | -123* | -15
c1cc2c(cc1Cn1cnnn1)OCO2 | ? | 6 | -9 | 3 | -9
Cc1ccc(C(=O)NCC(=O)NCC(=O)OCC(=O)c2ccc([N+](=O)[O-])cc2)cc1 | -1% | -6 | 0 | 10 | 3
Cc1ccc(S(=O)(=O)/N=C2/C=C(Sc3ncn[nH]3)C(=O)c3ccccc32)cc1 | 4µM* | -1 | ? | 2 | 35
Cc1ccc(-c2nc3s/c(=C\c4ccco4)c(=O)n3n2)cc1 | -10% | 0 | -11 | 7 | 14
COC(=O)C1=C(C)N(Cc2ccccc2)C(=NCCc2cccnc2)N[C@H]1c1ccccc1 | · | -40 | 1 | 19 | 0
SMILES | JMJD2E inh | KCNH2 3.1 inh | Six1-Eya2 inh | KCNH2 WT inh | CtBP-E1A blk
Cc1ccc(-c2cc(C(=O)N3CCN(c4ncccn4)CC3)c3ccccc3n2)cc1 | ? | -71* | -3 | -7 | -5
CCOc1cc(C(=S)N2CCCCC2)ccc1OS(=O)(=O)c1ccc(Cl)cc1 | 12% | -114* | -16 | 6 | -14
CCC(=O)n1nc(-c2cccnc2)nc1NCc1ccccc1 | -1% | -4 | -8 | 0 | -1
CCN1CCN(P2(=O)C=C(c3ccccc3)OC(c3ccccc3)=C2)CC1 | 9% | -90* | -5 | -123* | -1
CCN(CC)S(=O)(=O)c1cccc2cccnc12 | 11% | -11 | 5 | 0 | -4
O=C(Nc1ccc(F)cc1)c1nc[nH]c1C(=O)O | · | 19 | -77* | 2 | ·
COc1cc([N+](=O)[O-])cc(/C=N/NC(=O)C(O)(c2ccccc2)c2ccccc2)c1O | · | 2 | ? | 18 | -82*
CCOC(=O)C1(CCCc2ccccc2)CCN(Cc2ccn[nH]2)CC1 | -14% | 1 | -10 | 3 | -8
C=CCn1c(CCNC(=O)c2cccs2)nnc1SCC(=O)c1ccc(Cl)cc1 | 3% | -98* | 0 | 26 | -2
CCOC(=O)N1CCc2c(sc3nc(SC(C)C)n(N)c(=O)c23)C1 | -6% | -3 | -11 | 0 | 4
COC(=O)CCC(=O)NC1CC(C)(C)Cc2c1cnn2-c1ccc(F)cc1 (stereo unspecified) | · | -4 | -3 | 5 | 5
CC(c1ccco1)N(C(=O)c1ccc(C(F)(F)F)cc1)c1ccccn1 (stereo unspecified) | -20% | 1 | 4 | 9 | 6
Cc1nonc1C1CCCN1Cc1nc(-c2ccccc2Cl)oc1C (stereo unspecified) | ? | -94* | 1 | 3 | ·
Cc1ccc(C(=O)N/C(=C\c2ccc(-c3ccc(Cl)cc3)o2)C(=O)NCCCN(C)C)cc1 | ? | ? | -20 | -83* | 1
O=[N+]([O-])c1ccc(N=Cc2sc3ccccc3c2O)cc1 | ? | 6 | -5 | 2 | -8
COc1ccccc1CNC(=O)Cn1cccc1C(=O)c1ccccc1C | · | 11 | -3 | 4 | 0
Cc1noc(C)c1CSCC(=O)N1CCN(c2ccc([N+](=O)[O-])cc2)CC1 | 2% | -73* | -6 | 27 | -6
Cc1nc2ccc(C(=O)N/N=C/c3ccccc3O)cc2[nH]1 | · | 8 | -80* | -8 | -88*
FC(F)(F)c1cc(C(F)(F)F)c2ccc(N3CCN(c4ccc(Cl)cc4)CC3)nc2n1 | 5% | -90* | 6 | 1 | 1
O=C(COC(=O)c1cccc(S(=O)(=O)NCc2ccccc2)c1)c1ccccc1 | 6% | -84* | 3 | 7 | -2
Cc1cc(N2CCOCC2)nc2ccc(NC(=S)NC(C)C)cc12 | · | 11 | 4 | 11 | ·
CCOC(=O)C1CCN(C2=C(NS(=O)(=O)c3ccc(Br)cc3)C(=O)c3ccccc3C2=O)CC1 | · | -3 | -80* | -1 | ·
